Laboratory results as given in the supplement of paper PMC11732987, “Enantioselective OTUD7B fragment discovery through chemoproteomics screening and high-throughput optimisation” (Communications Chemistry, 2025).

Key:
Experiment in all cases: log2 ratio of Biotin-Ahx-Ub-VS probe labelling (fragment/DMSO); higher = less target engagement (more negative = stronger competition), active = hit call of the paper (q ≤ 0.05, log2 ratio ≤ -1)
Conditions in all cases: compound concentration: 200 uM; treatment time: 3 h
USP34 = USP34 (UniProt Q70CQ2)
Procedure, shortened: (§1)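 HEK293T lysate (495 µg per sample, in Tris/CHAPS/IGEPAL buffer with protease inhibitors) was treated in triplicate with fragment at 200 µM or with DMSO for 3 h. It was then treated with Biotin-Ahx-Ub-VS (0.5 µM final) for 1 h. Labelled DUBs were NeutrAvidin-enriched, digested with LysC and trypsin, and run by diaPASEF LC-MS/MS. Spectronaut label-free quantities were global-median-normalised. Values are average log2 ratios fragment/DMSO by unpaired t-test, using proteins with ≥2 unique peptides.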

USP36 = biological target: T1, USP36 (UniProt Q9P275)
T1 sequence (whole entry): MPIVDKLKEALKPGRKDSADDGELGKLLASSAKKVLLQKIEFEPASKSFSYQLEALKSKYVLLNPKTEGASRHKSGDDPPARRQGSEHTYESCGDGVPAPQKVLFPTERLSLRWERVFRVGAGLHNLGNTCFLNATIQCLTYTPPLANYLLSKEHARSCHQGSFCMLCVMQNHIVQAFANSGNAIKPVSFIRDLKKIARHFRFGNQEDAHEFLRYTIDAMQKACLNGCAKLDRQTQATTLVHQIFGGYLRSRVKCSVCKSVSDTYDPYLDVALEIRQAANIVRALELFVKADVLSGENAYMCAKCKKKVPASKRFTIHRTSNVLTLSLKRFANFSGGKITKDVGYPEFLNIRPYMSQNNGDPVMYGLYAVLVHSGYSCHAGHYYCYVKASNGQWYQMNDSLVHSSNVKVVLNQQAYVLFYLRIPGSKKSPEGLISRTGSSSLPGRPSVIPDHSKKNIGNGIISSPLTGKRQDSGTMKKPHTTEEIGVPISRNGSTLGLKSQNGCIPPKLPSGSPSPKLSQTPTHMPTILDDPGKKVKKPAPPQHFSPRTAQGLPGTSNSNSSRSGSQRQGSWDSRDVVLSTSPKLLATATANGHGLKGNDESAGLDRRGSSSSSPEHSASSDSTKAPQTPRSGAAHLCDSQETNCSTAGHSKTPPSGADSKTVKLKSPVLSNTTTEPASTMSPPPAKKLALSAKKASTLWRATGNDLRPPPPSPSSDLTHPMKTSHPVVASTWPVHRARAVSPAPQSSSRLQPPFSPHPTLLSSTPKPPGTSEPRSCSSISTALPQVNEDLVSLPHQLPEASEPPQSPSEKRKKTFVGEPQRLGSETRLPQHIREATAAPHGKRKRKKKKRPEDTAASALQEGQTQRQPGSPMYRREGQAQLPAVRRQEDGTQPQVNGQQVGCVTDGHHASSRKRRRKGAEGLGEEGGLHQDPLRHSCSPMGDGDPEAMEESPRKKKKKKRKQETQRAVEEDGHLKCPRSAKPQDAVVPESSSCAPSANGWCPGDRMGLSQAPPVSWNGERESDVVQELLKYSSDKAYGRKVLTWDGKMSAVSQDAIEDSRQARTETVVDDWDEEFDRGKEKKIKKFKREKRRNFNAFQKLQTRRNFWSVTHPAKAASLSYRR
Procedure, shortened: as §1

USP38 = biological target: T2, USP38 (UniProt Q8NB14)
T2 sequence (whole entry): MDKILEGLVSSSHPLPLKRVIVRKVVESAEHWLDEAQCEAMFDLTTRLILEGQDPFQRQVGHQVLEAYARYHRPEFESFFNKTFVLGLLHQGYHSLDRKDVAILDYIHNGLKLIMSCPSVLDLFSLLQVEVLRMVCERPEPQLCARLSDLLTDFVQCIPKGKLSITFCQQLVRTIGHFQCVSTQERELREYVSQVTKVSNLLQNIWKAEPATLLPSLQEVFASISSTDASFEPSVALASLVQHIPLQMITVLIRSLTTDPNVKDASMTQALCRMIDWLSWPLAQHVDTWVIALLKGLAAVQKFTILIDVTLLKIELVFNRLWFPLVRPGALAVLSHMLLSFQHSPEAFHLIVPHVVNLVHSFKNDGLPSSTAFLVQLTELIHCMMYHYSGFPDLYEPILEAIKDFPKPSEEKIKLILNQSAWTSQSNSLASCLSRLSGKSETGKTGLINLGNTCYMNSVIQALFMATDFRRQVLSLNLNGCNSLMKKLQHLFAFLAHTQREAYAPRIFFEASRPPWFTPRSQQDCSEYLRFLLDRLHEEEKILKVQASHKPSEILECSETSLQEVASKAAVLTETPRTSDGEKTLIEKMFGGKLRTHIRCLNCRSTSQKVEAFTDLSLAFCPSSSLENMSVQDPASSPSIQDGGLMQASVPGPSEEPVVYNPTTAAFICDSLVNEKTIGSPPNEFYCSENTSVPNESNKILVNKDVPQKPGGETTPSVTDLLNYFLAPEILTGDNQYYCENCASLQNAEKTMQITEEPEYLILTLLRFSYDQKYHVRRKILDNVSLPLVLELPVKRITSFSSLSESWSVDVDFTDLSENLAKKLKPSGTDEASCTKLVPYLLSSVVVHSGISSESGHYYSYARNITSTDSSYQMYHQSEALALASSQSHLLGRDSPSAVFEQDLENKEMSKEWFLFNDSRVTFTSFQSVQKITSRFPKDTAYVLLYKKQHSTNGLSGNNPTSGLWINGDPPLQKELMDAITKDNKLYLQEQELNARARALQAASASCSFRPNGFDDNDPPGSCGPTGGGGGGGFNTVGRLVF
Procedure, shortened: as §1

USP39 = biological target: T3, USP39 (UniProt Q53GS9)
T3 sequence (whole entry): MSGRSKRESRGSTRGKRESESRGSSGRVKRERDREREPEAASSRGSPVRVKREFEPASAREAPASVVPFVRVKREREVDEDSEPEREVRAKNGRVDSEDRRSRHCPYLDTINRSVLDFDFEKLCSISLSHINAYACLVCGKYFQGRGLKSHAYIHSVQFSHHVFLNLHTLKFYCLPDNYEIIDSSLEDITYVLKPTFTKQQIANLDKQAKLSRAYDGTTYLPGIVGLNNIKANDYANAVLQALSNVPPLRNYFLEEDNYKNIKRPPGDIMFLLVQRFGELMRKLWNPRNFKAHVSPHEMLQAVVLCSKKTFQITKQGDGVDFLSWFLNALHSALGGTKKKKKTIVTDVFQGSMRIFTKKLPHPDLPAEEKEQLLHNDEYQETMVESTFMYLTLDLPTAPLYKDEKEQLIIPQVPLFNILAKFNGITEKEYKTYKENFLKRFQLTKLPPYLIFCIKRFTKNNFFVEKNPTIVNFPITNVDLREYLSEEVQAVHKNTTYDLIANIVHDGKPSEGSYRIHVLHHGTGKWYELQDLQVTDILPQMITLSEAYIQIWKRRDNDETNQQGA
Procedure, shortened: as §1

USP4 = biological target: T4, USP4 (UniProt Q13107)
T4 sequence (whole entry): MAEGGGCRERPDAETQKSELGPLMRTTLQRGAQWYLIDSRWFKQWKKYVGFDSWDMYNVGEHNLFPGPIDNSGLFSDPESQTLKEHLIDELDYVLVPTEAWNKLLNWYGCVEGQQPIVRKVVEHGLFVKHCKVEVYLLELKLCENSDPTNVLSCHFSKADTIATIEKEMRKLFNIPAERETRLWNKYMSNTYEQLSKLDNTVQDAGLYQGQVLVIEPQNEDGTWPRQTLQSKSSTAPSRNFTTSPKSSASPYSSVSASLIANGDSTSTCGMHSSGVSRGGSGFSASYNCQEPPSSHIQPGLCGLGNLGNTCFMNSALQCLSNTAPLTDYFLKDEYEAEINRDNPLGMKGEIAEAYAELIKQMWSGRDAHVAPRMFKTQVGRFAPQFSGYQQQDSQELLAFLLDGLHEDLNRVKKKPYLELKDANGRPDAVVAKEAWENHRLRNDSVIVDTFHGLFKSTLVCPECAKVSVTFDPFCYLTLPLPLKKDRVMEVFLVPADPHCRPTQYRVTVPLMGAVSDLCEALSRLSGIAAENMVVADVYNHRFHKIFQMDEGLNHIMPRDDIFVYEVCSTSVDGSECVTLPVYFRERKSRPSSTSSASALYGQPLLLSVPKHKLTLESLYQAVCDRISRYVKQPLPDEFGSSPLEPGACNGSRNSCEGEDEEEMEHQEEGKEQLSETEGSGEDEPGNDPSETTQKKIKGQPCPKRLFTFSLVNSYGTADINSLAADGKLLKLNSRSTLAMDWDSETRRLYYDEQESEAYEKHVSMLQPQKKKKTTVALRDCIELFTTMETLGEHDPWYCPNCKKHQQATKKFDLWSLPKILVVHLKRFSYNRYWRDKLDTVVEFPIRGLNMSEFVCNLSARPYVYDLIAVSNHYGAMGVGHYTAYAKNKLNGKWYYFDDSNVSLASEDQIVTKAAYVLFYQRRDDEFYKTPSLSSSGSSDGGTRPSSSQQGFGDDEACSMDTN
Procedure, shortened: as §1

Measured: log2 ratio of Biotin-Ahx-Ub-VS probe labelling

Chain of USP34 (Q70CQ2 whole entry, the tested form may be a part): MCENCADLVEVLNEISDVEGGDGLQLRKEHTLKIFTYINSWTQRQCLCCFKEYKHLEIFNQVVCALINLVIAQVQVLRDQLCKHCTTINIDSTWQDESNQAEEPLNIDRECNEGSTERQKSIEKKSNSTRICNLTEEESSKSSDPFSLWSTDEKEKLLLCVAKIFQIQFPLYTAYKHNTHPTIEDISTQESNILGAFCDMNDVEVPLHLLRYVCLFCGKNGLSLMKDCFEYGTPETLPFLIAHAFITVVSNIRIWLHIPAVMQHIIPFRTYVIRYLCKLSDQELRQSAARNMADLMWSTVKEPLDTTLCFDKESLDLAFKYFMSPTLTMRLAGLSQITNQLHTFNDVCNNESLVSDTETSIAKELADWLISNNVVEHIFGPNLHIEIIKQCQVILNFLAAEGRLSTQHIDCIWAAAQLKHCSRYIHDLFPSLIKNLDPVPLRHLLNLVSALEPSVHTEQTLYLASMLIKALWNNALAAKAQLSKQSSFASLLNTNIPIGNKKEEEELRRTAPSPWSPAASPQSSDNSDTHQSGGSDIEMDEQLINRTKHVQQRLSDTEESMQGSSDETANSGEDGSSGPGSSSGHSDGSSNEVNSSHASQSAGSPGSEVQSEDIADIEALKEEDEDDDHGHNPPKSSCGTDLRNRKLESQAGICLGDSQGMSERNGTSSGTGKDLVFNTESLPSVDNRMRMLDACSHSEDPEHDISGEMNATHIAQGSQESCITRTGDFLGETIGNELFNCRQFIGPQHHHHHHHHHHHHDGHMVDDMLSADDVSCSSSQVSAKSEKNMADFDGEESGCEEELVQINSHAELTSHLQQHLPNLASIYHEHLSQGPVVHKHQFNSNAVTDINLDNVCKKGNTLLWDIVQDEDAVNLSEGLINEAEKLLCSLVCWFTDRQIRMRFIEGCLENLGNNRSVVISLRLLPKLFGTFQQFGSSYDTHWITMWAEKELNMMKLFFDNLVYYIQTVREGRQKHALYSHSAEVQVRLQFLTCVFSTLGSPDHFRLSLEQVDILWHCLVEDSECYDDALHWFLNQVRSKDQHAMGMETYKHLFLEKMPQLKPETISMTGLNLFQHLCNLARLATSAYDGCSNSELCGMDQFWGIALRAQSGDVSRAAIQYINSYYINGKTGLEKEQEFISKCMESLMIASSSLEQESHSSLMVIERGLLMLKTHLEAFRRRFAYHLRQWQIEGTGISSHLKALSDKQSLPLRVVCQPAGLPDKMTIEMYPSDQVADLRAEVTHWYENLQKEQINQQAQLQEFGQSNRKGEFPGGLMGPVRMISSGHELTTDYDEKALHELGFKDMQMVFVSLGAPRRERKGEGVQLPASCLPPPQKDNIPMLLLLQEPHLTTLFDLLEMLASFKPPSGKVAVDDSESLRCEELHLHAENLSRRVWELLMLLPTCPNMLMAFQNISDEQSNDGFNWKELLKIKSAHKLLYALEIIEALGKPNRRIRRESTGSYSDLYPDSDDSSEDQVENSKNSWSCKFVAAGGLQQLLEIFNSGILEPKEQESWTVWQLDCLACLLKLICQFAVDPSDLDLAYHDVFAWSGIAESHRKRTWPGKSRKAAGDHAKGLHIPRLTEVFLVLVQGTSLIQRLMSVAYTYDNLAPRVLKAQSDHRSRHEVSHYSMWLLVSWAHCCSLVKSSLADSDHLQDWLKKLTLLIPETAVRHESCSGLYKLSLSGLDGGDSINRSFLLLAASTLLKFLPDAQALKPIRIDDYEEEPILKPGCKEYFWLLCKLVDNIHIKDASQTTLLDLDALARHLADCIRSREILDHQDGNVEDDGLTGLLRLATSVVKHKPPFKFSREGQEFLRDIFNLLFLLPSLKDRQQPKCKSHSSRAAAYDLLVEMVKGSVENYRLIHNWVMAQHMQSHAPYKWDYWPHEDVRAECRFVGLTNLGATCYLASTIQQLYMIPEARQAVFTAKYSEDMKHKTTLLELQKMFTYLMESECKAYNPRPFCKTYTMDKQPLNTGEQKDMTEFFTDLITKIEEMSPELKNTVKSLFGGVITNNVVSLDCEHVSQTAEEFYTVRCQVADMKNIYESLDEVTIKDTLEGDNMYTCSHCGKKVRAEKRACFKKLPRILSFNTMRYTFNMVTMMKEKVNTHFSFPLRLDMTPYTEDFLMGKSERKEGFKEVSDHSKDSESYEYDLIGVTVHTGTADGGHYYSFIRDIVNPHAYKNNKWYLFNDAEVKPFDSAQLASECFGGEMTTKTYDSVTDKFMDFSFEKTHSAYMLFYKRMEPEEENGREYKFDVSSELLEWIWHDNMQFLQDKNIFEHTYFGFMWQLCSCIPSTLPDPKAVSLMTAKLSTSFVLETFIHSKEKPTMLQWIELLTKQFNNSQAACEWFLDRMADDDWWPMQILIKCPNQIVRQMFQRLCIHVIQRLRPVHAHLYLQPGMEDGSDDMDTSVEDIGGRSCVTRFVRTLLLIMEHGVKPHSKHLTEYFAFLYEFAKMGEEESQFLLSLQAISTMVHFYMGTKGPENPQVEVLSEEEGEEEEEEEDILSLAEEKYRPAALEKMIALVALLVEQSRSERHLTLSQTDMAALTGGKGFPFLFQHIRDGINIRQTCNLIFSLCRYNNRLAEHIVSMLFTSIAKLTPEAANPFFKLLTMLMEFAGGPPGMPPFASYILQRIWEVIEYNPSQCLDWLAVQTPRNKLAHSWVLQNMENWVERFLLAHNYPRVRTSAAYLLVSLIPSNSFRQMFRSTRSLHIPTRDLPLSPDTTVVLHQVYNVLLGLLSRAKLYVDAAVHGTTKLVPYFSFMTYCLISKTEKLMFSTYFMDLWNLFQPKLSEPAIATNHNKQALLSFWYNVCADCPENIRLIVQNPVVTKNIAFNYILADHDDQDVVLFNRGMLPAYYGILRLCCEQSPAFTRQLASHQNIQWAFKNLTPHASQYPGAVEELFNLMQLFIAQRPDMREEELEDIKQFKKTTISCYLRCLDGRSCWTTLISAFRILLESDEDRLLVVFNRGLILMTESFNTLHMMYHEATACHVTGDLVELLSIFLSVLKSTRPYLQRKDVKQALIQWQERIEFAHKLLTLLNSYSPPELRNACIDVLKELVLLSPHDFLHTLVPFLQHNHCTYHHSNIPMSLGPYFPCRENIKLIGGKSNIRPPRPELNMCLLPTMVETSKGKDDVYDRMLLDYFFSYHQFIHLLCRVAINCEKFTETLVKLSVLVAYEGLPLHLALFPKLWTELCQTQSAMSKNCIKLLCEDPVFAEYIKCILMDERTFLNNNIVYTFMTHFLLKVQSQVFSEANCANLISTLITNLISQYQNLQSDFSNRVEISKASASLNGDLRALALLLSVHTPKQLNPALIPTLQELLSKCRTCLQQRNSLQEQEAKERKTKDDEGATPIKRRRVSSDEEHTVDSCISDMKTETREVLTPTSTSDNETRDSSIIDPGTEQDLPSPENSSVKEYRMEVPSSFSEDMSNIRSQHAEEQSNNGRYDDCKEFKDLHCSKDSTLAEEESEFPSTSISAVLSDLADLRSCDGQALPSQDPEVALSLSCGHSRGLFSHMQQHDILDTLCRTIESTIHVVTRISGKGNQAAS

O=C(CCl)NCc1ccc2c(c1)OCO2
inactive: USP34 0.112 | USP36 0.129 | USP38 -0.0864 | USP39 0.0456 | USP4 0.0604
